The record followed here is PubChem BioAssay (NCI).

Structures are written as SMILES. About 83,000 compounds went through this panel and 20% of them were active in at least one assay; those are over-represented in the sample as a whole.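 How to read the values: 0–100, growth inhibition (40 = 60% inhibited); 0, no net growth; -100 to 0, cell death (-40 = 40% of starting cells died; -100 = all dead).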 A number with no mark means an inactive call. Calls of active or inactive are those of the source. The calls were made as follows: active = growth percent below 10; inactive = the rest.

What all share (experiment): NCI-60 one-dose screen, 48 h (100 = growth as untreated, 0 = no growth, -100 = all killed)
What all share (conditions): 10 µM unless noted

Assay [1] deals with NCI-H23 lung.
In assay [2] the test system is NCI-H226 lung.
Assay [3] relates to NCI-H322M lung.
Assay [4] concerns HOP-62 NSCLC.
Assay [5] relates to NCI-H460 lung.
Assay [6] relates to HOP-92 NSCLC.
Assay [7] deals with NCI-H522 lung.
Assay [8] relates to A549/ATCC NSCLC.
For assay [9], the system named is 786-0 renal.
In assay [10] the test system is COLO 205 colon.

As to `C=C(CN1CCN(c2cccc(C(F)(F)F)n2)CC1)c1ccc(C(=O)Nc2ccccc2N)cc1`, the growth was 35.5% in assay [1]; 84.2% in assay [2]; 45.8% in assay [3]; 20.6% in assay [4]; 7.02% (active) in assay [5]; -12.1% (active) in assay [6]. Also, the growth is -45.3% (active) in assay [7], 27.3% in [8], 7.8% (active) in assay [9] and 1.41% (active) in assay [10].

On to `CCOC(=O)c1cnc2ccc(OC)cc2c1Nc1cccc(S(=O)(=O)NC)c1`, for which the growth is 91.8% in assay [1]; 108% in assay [2]; 99.8% in assay [3]; 99.6% in [4]; 114% in assay [5]; 112% in assay [6]. Moreover, the growth in assay [7] was 99.8%; in [8], 103%; in assay [9] it was 77.1%; in assay [10] it was 134%.

`NC1=CC(=O)C(=O)c2ccccc21`: the growth in [1] is 72.7%; in assay [2] it was 98.1%; in [3] it was 102%; in [4] it was 98.2%; in [5], 106%; in assay [6], 106%. Besides, the growth in assay [7] is 80.6%; in assay [8], 112%; in [9] it was 92.8%; in assay [10], 117%.

For the molecule `COc1ccc(-c2cn3c(ccc4ccccc43)n2)cc1`, the growth in assay [1] is 97.5%; in assay [2] it was 88%; in assay [3], 87.3%; in assay [4] it was 80.6%; in assay [5] it was 97.7%; in assay [6], 92.1%. The growth is 87.5% in assay [7], 107% in assay [8], 111% in assay [9] and 112% in [10].

As for `CCCC(=O)Oc1ccc(/C(=C(/CC)Cc2ccccc2)c2ccc(OCCN3CCCC3)cc2)cc1`, the growth is 81.7% in assay [1]; 96% in assay [2]; 79.2% in assay [3]; 82.8% in assay [4]; 20.8% in assay [5]; 79.1% in assay [6]. Further, the growth in assay [7] is 78.4%; in assay [8] it was 67.8%; in assay [9] it was 76.6%; in assay [10], -6.63% (active).

As for `c1c2c(cc3c1OCO3)Cc1cc3c(cc1Cc1cc4c(cc1C2)OCO4)OCO3`, the growth was 109% in assay [1]; 105% in assay [2]; 109% in assay [3]; 109% in assay [4]; 104% in assay [5]; 96.7% in assay [6]. In addition, the growth in [7] was 94.2%; in [8] it was 91.6%; in assay [9] it was 110%; in [10], 114%.

Take `Cc1cc(Nc2nc(N3CCN(C)CC3)nc3ccccc23)n[nH]1`: the growth is 91.6% in [1]; 81.6% in assay [2]; 86.4% in assay [3]; 81.4% in [4]; 69.6% in [5]; 59.8% in assay [6]. The growth in assay [7] is 41.2%; in assay [8], 65.2%; in assay [9], 59.8%; in assay [10], 58%.

Consider `CCOC(=O)/C=C/C(=O)[C@H](CC(C)C)NC(=O)[C@H](Cc1ccccc1)NC(=O)OCc1ccccc1`, for which the growth in [1] is 91%; in [2], 102%; in assay [3], 103%; in [4] it was 108%; in [5], 84.9%; in [6], 79.7%. Further, the growth in assay [7] was 18%; in [8], 73.3%; in [9], 30%; in assay [10], 67.5%.

With `O=C1c2ccccc2-c2nccc3cc(Cl)nc1c23`, the growth in assay [1] is -62.3% (active); in assay [2], 48.2%; in assay [3], 95.7%; in assay [4], 47.6%; in [5], 40.2%; in assay [6] it was 21.2%. Further, the growth in assay [7] was -75.9% (active); in assay [8], 73%; in assay [9], 71.1%; in [10], 54.7%.

On to `CCN(CC)CCCCNc1ccc(NCCCCN(CC)CC)c2c1C(=O)c1ccccc1C2=O`, for which the growth in assay [1] is 77.5%; in [2] it was 113%; in assay [3] it was 110%; in assay [4], 101%; in [5], 57.4%; in assay [6], 55.5%. Besides, the growth in [7] is 96.6%; in assay [8], 56.6%; in assay [9] it was 82%; in [10] it was 76.1%.

With `O=C1C[C@H](Sc2nc(-c3ccc(F)cc3)cc(C(F)(F)F)n2)[C@H]2CO[C@@H]1O2`, the growth in [1] was 99.2%; in [2], 103%; in assay [3], 108%; in [4] it was 104%; in assay [5] it was 106%; in assay [6] it was 105%. In addition, the growth in [7] was -62.1% (active); in assay [8], 102%; in assay [10], 75.8%.

On to `COc1ccc(-c2cn3c(-c4ccc(OC)cc4)cnc3c(Oc3ccc4c(C)cc(=O)oc4c3)n2)cc1`, for which the growth is 33% in assay [1]; 70.7% in assay [2]; 82% in [3]; 40.9% in assay [4]; 26.4% in assay [5]; -13.6% (active) in assay [6]. In addition, the growth was 39.6% in assay [7], 16.5% in [8] and 56.1% in assay [10].

Take `COc1ccc(CCN2CCCn3c2nc2ccccc2c3=O)cc1`: the growth is 32.7% in assay [1]; 37.3% in assay [2]; 45.4% in assay [3]; 48.1% in assay [4]; 10.7% in assay [5]; 46.5% in assay [6]. The growth in assay [7] was 12.2%; in assay [8], 28.6%; in assay [10], -10.2% (active).

Take `O=C(/C=C/c1cccc(Br)c1)c1ccccc1`: the growth in [1] was 98.7%; in assay [2], 92.8%; in assay [3], 97.7%; in [4] it was 70%; in assay [5] it was 104%; in assay [6] it was 79%. The growth in [7] is 64.1%; in assay [8] it was 72.7%; in assay [9], 72.3%; in [10], 99.7%.

Turning to `Cc1ccc2c(c1)C(=O)/C(=C/c1ccc(OCC(=O)c3ccccc3)cc1)O2`, the growth is 84.7% in assay [1]; 69.4% in assay [2]; 108% in [3]; 87.5% in [4]; 108% in [5]; 66.8% in assay [6]. Moreover, the growth is 89.2% in assay [7], 81.6% in [8], 86.8% in [9] and 107% in [10].

On to `O=C(Nc1ccc(CN2CCOCC2)cc1)c1[nH]ncc1Nc1ncnc2sccc12`, for which the growth was -3.72% (active) in assay [1]; 15.5% in assay [2]; 6.2% (active) in [3]; 20.1% in [4]; 3.28% (active) in assay [5]; 22.9% in [6]. Besides, the values for the growth in assay [7], in assay [8] and in [10] were 7.15% (active), 13.6% and -34.9% (active), respectively.

In the case of `Cn1c2ccccc2c2c3c(c4c5ccccc5n(CCCCCC#N)c4c21)C(=O)N(O)C3=O`, the growth in assay [1] was 4.85% (active); in assay [2], 25.1%; in assay [3], 48.8%; in assay [4], 27.2%; in assay [5], 2.84% (active); in assay [6], -11.2% (active). Also, the growth in assay [7] is -51.9% (active); in assay [8], 34.2%; in [10], 62.8%.

For `CCCCNc1ccc2c3c1cccc3c(=O)n1c3ccccc3nc21`, the growth in [1] was 60%; in assay [2], 73.7%; in assay [3], 93.5%; in [4], 81.9%; in [5] it was 48.3%; in assay [6], 61.2%. Moreover, the growth in [7] was 71.9%; in [8] it was 76.6%; in [9] it was 102%; in assay [10] it was 85.4%.

As for `O=C(CNC1C2CC3CC(C2)CC1C3)Sc1nnc2sc3ccccc3n12` (centres undefined), the growth in assay [1] is 95%; in assay [2] it was 91.3%; in assay [3], 113%; in assay [4] it was 104%; in assay [5], 97.9%; in assay [6], 46.2%. Moreover, the growth in assay [7] was 96.4%; in assay [8], 108%; in assay [10], 106%.

Turning to `Cn1c2ccccc2c2c3[nH]c(=O)[nH]c(=O)c3c3c4ccccc4n(C)c3c21`, the growth is 43.3% in assay [1]; 52.6% in [2]; 51.4% in assay [3]; 38.1% in assay [4]; 20.1% in assay [5]; -4.38% (active) in assay [6]. Further, the growth was 20.4% in assay [7], 24.3% in [8] and 53.8% in assay [10].

Take `O=C1Nc2ccccc2C12CC(c1ccccc1)=NN2` (centres undefined): the growth in assay [1] was 70%; in assay [2], 79.3%; in [3], 66.3%; in assay [4], 58.6%; in assay [5], 33.2%; in assay [6], 59.2%. In addition, the growth was 24.6% in assay [7], 39.3% in assay [8], 61.7% in [9] and 31.4% in [10].

As to `CCCCCCCCCc1cc(CN2CCCCC2)c(O)c(CN2CCCCC2)c1`, the growth in [1] was 39.4%; in assay [2], 75.9%; in assay [3], 88.4%; in assay [4], 78.4%; in assay [5], 49.1%; in assay [6], 12.7%. Also, the growth in assay [7] was 49.2%; in assay [8], 61.9%; in assay [10] it was 64.3%.

In the case of `O=C1C=CC(=O)c2c1nc1n2CCCC1`, the growth is 39.2% in assay [1]; 95% in assay [2]; 29.8% in assay [3]; 80% in assay [4]; 24.6% in assay [5]; 132% in assay [6]. Besides, the growth was 72.5% in assay [7], 41.6% in assay [8], 93.3% in assay [9] and 33.2% in [10].

On to `O=c1c2c3c(sc2n2c(CCl)nnc2n1Cc1ccccc1)CCCC3`, for which the growth is -42.1% (active) in assay [1]; -60.9% (active) in [2]; -97% (active) in [3]; 54.7% in assay [4]; -11.5% (active) in assay [5]; -81.7% (active) in [6]. In addition, the growth in [7] is -57.1% (active); in [8], 28.5%; in assay [9], -18% (active); in assay [10] it was -39.1% (active).

For `CN1CCN(Cc2ccc(NC(=O)c3[nH]ncc3Nc3ncnc4[nH]ccc34)cc2)CC1`, the growth in assay [1] was -12.2% (active); in assay [2], -21.3% (active); in assay [3], 3.32% (active); in assay [4], 14.1%; in assay [5], 2.62% (active); in [6] it was -7.91% (active). Further, the values for the growth in [7], in [8] and in [10] were 1.39% (active), 11.4% and -51% (active), respectively.

Regarding `O=C1/C(=C\c2cn(C(=O)c3ccc(Cl)cc3)c3ccccc23)c2ccccc2N1c1c(Cl)cccc1Cl`, the growth in [1] is 97.2%; in assay [2], 94.9%; in assay [3], 112%; in assay [4], 94.2%; in assay [5] it was 111%; in [6], 79.9%. Besides, the growth in assay [7] is 90.9%; in [8] it was 110%; in assay [9] it was 90.7%; in [10], 123%.

With `CNC(=O)c1cc(Oc2ccc3nc(NC(=O)Nc4ccc(N5CCC(N(C)C)CC5)cc4)sc3c2)ccn1`, the growth is 88.1% in assay [1]; 94.9% in [2]; 88.9% in assay [3]; 93.5% in [4]; 81.6% in assay [5]; 74.7% in assay [6]. In addition, the growth is 117% in [7], 79.8% in assay [8] and 80% in [10].

Regarding `CCN1CCN(Cc2ccc(NC(=O)Nc3nc4ccc(Oc5ccnc(C(=O)NC)c5)cc4s3)cc2C(F)(F)F)CC1`, the growth in assay [1] was -12.2% (active); in assay [2], -1.71% (active); in [3] it was 17.1%; in [4], -13% (active); in [5], -66.7% (active); in [6], -68.3% (active). The growth was -46.5% (active) in assay [7], -41.7% (active) in [8] and -40.5% (active) in assay [10].
